Results: PubChem BioAssay (NCATS)
Records with an inconclusive call do not appear. Calls of active or inactive are those of the source. Calls come from the whole dose curve; tested in HEK293 reporter line.

assay: qHTS for Inhibitors of the Functional Ribonucleoprotein Complex (vRNP) of Lassa (LASV) Arenavirus: LASV Primary Screen - GLuc reporter signal (AID 1347082); details: LASV minigenome vRNP, Gaussia luciferase reporter; series mostly up to 57.5 µM; activity change, negative = inhibition: at the top concentration; note: nearly all actives have a fitted effect of over 60% in size
% is set by controls: 0 for no effect and ±100 for the full control effect.

SMILES | activity change, negative = inhibition | Potency
NS(=O)(=O)c1cc(C(=O)NN2C[C@H]3[C@H]4CCC(C4)[C@H]3C2)ccc1Cl | -2.51% (inactive) | –
O=S(=O)(O)c1ccc(O)cc1 | 12.1% (inactive) | –
COc1ccc2c(c1)CCCC2=O | -4.85% (inactive) | –
Cc1c(C(=O)NCCO)[n+](=O)c2ccccc2n1[O-] | -1.9% (inactive) | –
COCCc1ccccn1 | 0.803% (inactive) | –
CCOC(=O)c1ccc(N)cc1 | -22.3% (inactive) | –
CC(C(=O)O)c1cccc(Oc2ccccc2)c1 (centres undefined) | 0.455% (inactive) | –
COc1cc(C)c(Cc2cnc(N)nc2N)cc1OC | 7.89% (inactive) | –
CCc1cc(S(=O)(=O)O)c2cc(C(C)C)cccc1-2 | -3.54% (inactive) | –
CCCCNC(=O)NS(=O)(=O)c1ccc(N)cc1 | 3.01% (inactive) | –
Cc1cccn2c(=O)c(-c3nnn[nH]3)cnc12 | -4.54% [at 24.7 µM] (inactive) | –
Cc1nnc(NS(=O)(=O)c2ccc(N)cc2)s1 | – | inactive
C=CCn1c(=O)n([C@@H]2O[C@H](CO)[C@@H](O)[C@H]2O)c2nc(N)[nH]c(=O)c21 | -2.52% (inactive) | –
Oc1c(Br)cc(Br)c2cccnc12 | 11.7% (inactive) | –
CCCC(=O)Nc1ccc(O)c(C(C)=O)c1 | -4.27% (inactive) | –
CC(C)[C@H](N)C(=O)OCCOCn1cnc2c(=O)[nH]c(N)nc21 | – | inactive
COC(=O)c1cccnc1 | – | inactive
OC1(c2ccc(Cl)cc2)CCNCC1 | -4.85% (inactive) | –
COc1c2occc2c(OC)c2c(=O)cc(C)oc12 | 0.821% (inactive) | –
OCc1ccc(Cl)cc1Cl | 2.46% (inactive) | –
CN1C(C(=O)Nc2ccccn2)=C(O)c2ccccc2S1(=O)=O | – | inactive
Clc1cccc(Cl)c1NC1=NCCN1 | – | inactive
Cc1nc(-c2ccc(Cl)cc2)oc1COC(C)(C)C(=O)O | -2.98% (inactive) | –
CC(=O)[C@@]1(O)CC[C@H]2[C@@H]3C[C@H](C)C4=CC(=O)C=C[C@]4(C)[C@@]3(F)[C@@H](O)C[C@@]21C | 0.826% (inactive) | –
